Hsp70 activator – switches on Hsp70 transcription | HeLa Hsp70 promoter luciferase reporter, luminescence; scaled: vehicle 0, proteasome-inhibitor control 100% | 200,000 tested, 0.04% active | activation, % at 10 µM;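 active = activation above the mean across all tested compounds plus 3 SD, cutoff set per campaign, cut at about 5.5% in these data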
Wee1 degr inh – inhibitors of human Wee1 degradation; P30291; HeLa Luc-Wee1K328M stability, luciferase luminescence; 100% = proteasome inhibitor MG132 effect; reporter increase, % at 5 µM; 220,000 tested, 1.2% active; AID 1321;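 active = activation above the mean of all tested compounds plus 3 SD, set per screening run, cut at about 8.8% in these data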;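 also: cells exposed to compound for 20 h before luminescence read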
Target sequence (P30291 whole entry K328M): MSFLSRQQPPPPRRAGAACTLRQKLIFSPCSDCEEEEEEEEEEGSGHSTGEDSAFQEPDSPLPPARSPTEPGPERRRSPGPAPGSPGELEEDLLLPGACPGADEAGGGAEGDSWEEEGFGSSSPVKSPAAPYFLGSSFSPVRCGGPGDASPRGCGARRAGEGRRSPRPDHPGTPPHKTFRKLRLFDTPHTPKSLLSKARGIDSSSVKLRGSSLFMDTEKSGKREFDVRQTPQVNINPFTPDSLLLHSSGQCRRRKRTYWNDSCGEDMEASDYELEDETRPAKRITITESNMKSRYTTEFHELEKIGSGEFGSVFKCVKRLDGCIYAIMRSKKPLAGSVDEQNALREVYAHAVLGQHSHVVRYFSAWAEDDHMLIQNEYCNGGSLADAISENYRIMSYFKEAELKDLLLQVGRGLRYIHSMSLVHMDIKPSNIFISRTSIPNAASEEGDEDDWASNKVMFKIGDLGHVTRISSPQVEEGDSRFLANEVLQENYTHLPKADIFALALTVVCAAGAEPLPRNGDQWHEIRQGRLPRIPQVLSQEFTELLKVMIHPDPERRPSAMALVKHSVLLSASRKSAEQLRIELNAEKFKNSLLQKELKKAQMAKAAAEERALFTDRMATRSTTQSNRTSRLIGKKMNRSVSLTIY
APP 5UTR inh – APP translation inhibition | SH-SY5Y APP 5'UTR-luciferase reporter, luminescence | inhibition, % at 2 µM | AID 1285 | 190,000 tested, 0.82% active;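 active = inhibition above a set limit, derived from the sample mean plus 3 SD, cut at about 45% in these data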
STAT1 activator – increases IFN-gamma driven STAT1 reporter signal | NIH 3T3 STAT1-luciferase reporter, luminescence; 100% = IFN-gamma alone, no compound | activation (% of control), % at 5.5 µM | 200,000 tested, 2.6% active;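 active = activation above the screen-wide mean activation plus 3 SD, cut at about 130% in these data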
APP 5'UTR act – APP 5'UTR luciferase reporter activation. SH-SY5Y APP 5'UTR luciferase reporter, luminescence; zero percent = DMSO vehicle wells. activation, % at 2 µM. 190,000 tested, 1% active. AID 1276;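 active = activation above a set limit, based on mean plus 3 SD of controls, cut at about 140% in these data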
NF-kB neuron act – NF-kB expression increase, human neuronal cells; NF-kB reporter expression; stronger effect = higher value; fold change at 12.5 µM; 190,000 tested, 1.6% active; AID 1239; in the data active = fold change above about 3.3
Of the large screens only hits and unclear results are named; the others gave an inactive call. Rows were chosen to be rich in hits. Some 4.8% of all compounds tested hit in one or more screens of this group.

Nc1ccccc1SCc1cn2ccccc2n1	STAT1 activator 146
Cn1c(CSc2nc3ccccc3s2)nc2ccccc21	STAT1 activator 142
O=C(Nc1ccn(Cc2c(F)c(F)cc(F)c2F)n1)c1ccc(COc2ccccc2Cl)cc1	none
C/C(=N\NC(=O)c1nn(C)c(C)c1Br)c1ccc(NC(=O)c2ccc(C)s2)cc1	STAT1 activator 132.7
Cn1nnnc1Sc1ccc([N+](=O)[O-])cc1Cl	none
COc1ccc(-c2noc(CCCC(=O)O)n2)cc1	APP 5UTR inh 56.1
O=C(NCc1ccco1)c1sc2cc(F)ccc2c1Cl	none
Cc1ccc(CNC(=O)c2ccc([N+](=O)[O-])o2)cc1	NF-kB neuron act 3.5
O=C(CSc1n[nH]c(=O)[nH]c1=O)Nc1ccccc1C(=O)c1ccccc1	none (no result: Hsp70 activator, APP 5UTR inh, STAT1 activator, APP 5'UTR act, NF-kB neuron act)
O=C(NCCNc1ccc(Cl)cc1[N+](=O)[O-])c1cccnc1	none (no result: NF-kB neuron act)
O=C(Nc1ccon1)c1sc2cc(F)ccc2c1Cl	STAT1 activator 131
CC(=O)c1cccc(NC(=O)c2ccc(-c3ccccc3[N+](=O)[O-])o2)c1	NF-kB neuron act 4
CC1CCC2(CC1)NC(=O)N(CC(=O)N1CCN(S(=O)(=O)c3ccccc3)CC1)C2=O (centres undefined)	Wee1 degr inh 9.7
COc1cc(OC)cc(C(=O)N2CCN=C2SCc2cccnc2)c1	none
CCn1ncc(C2C(C(=O)Nc3ccc(C)cn3)=C(C)NC3=C2C(=O)CCC3)c1C (centres undefined)	none
Cc1ccc(-c2cc(C(=O)N/N=C/c3ccco3)[nH]n2)cc1	none (no result: APP 5UTR inh, APP 5'UTR act)
CC(=O)c1cccc(NC(=S)NC(=O)c2cccc(Cl)c2)c1	STAT1 activator 139.5
Cn1c(CSc2nc3ccccc3s2)n[nH]c1=S	none
Cc1ccnc(NC(=O)/C=C/c2ccccc2Cl)c1	APP 5'UTR act 186, NF-kB neuron act 8.7
CCC(C)NCCC(=O)Nc1ccc(Cl)c(S(=O)(=O)Nc2ccc(Cl)cc2)c1 (centres undefined)	none
Cc1cc2oc(=O)cc(Cn3ncc(Cl)c(Cl)c3=O)c2cc1Cl	APP 5UTR inh 88.0 (no result: NF-kB neuron act)
Nc1ccc2oc(-c3ccccn3)nc2c1	none
O=C(Nc1cnc2sccn2c1=O)c1ccc(Cl)cc1Cl	STAT1 activator 131.9
Cc1ccc(NC(=S)N=Nc2c(O)n(C)c3ccc(S(=O)(=O)N4CCOCC4)cc23)cc1C	APP 5UTR inh 70
Cc1ccc(OC(=O)c2cccc([N+](=O)[O-])c2)c(-n2nc3ccccc3n2)c1	none
CC(=O)C1=C(c2ccc(Br)cc2)C(=O)c2ccccc2C1=O	APP 5UTR inh 68.3
COc1cccc(CNc2ccc(Br)cn2)c1O	APP 5'UTR act 151.6, NF-kB neuron act 6.26
O=C(Nc1ccccc1)c1ccc(C(=O)Nc2ccccc2)nc1	none
COc1ccc2nc(SC)c(C#N)cc2c1	none
Cc1cc(C(=O)CSc2cccc[n+]2[O-])c(C)n1-c1ccc(Br)cc1	Wee1 degr inh 9.6
COCCN(CC(=O)NC1CCCCC1)C(=O)/C=C/C(=O)c1ccc(OC)cc1O	APP 5UTR inh 93.0
N=c1cc(C2(O)CCCCC2)n2c(nc3ccccc32)s1	APP 5'UTR act 185, NF-kB neuron act 4.1
Cc1cccc(-n2ncc3c(NCc4ccccn4)ncnc32)c1	none
Nc1ccc(C(=O)Nc2nc3ccccc3s2)cc1	Wee1 degr inh 8.9, APP 5'UTR act 159.5, NF-kB neuron act 3.9
N/C(=N\OC(=O)/C=C/c1ccc(Br)cc1)c1ccccn1	APP 5'UTR act 188, NF-kB neuron act 3.9
CCOC(=O)C1CCN(C(=O)c2ccc(CNS(=O)(=O)c3ccc(C)cc3)cc2)CC1	none
CN(C(=O)C(Cl)Cl)C1CC2C=CC1C2 (centres undefined)	Wee1 degr inh 11 (no result: Hsp70 activator, APP 5UTR inh, STAT1 activator, APP 5'UTR act, NF-kB neuron act)
COC(=O)N/N=C/c1ccc(-c2cccc(Cl)c2)o1	none
CC1=NNC(=O)C1CCC(=O)N/N=C/C(Br)=C/c1ccccc1 (centres undefined)	APP 5UTR inh 81.7
O=C(N/N=C/c1c(Cl)cccc1Cl)c1cccc(F)c1	none
O=C1NC(c2ccccc2Cl)=N/C1=C/c1ccco1	none (no result: Hsp70 activator, APP 5UTR inh, STAT1 activator, APP 5'UTR act, NF-kB neuron act)
C=CCNC(=O)NC(=O)COC(=O)CC(NC(N)=O)c1ccc(Cl)cc1 (centres undefined)	none
O=C(Nc1ccc2c(c1)CCC2)C1CCCN(c2ncccn2)C1 (centres undefined)	STAT1 activator 144
COc1ccc(Cl)cc1NC(=O)c1cnc2sccn2c1=O	none
Nn1c(-c2cccs2)nc2sc3c(c2c1=O)CCCC3	STAT1 activator 142, APP 5'UTR act 156, NF-kB neuron act 3.9
COCc1cc(C)nc(SC)c1C#N	none
Cc1ccsc1/C=C/c1ccc2ccccc2n1	APP 5'UTR act 176.8, NF-kB neuron act 4.95
O=C(CCOc1ccccc1)Nc1ccccc1[N+](=O)[O-]	none
COc1cccc(Oc2cnc(N)nc2-c2ccc(OC)cc2O)c1	APP 5UTR inh 60.8
O=C(/C=C/c1ccccc1[N+](=O)[O-])N1CCCCC1	Wee1 degr inh 9.1
CCCCN1CCc2c([nH]c3ccccc23)C1=O	STAT1 activator 137
Cc1cc(N2CCN(S(=O)(=O)c3ccc(Cl)cc3)CC2)c2ccccc2n1	none
CC(C)CN(/C=N/c1sc2c(c1C#N)CCCCC2)CC(C)C	none
CCOc1ccc2nc(NC(=O)c3ccoc3C)sc2c1	APP 5'UTR act 167.7, NF-kB neuron act 3.51
Cc1ccc(NC(=O)c2cc(-c3cccs3)on2)cc1C	STAT1 activator 145.7
O=C(CCC(=O)N1CCN(c2ccc(F)cc2)CC1)c1ccc(F)cc1	none (no result: Hsp70 activator, APP 5UTR inh, STAT1 activator, APP 5'UTR act, NF-kB neuron act)
O=C(O)c1ccc2c(c1)C(=O)N(c1cccc(-c3nc4ccccc4s3)c1)C2=O	Wee1 degr inh 11.1, STAT1 activator 129.5
Cc1ccc(C(=O)O)cc1NC(=S)NC(=O)c1ccc(-c2ccccc2)cc1	none
C=CCn1c(SCC(=O)NC2CCS(=O)(=O)C2)nc2scc(C3CC3)c2c1=O (centres undefined)	Wee1 degr inh 9.7
Nc1ncnc(NNC(=O)CNC(=O)c2c(F)cccc2Cl)c1[N+](=O)[O-]	none
COc1ccccc1N1C(=S)N=C(Nc2c(C)cccc2C)C12CCCC2	none (no result: Hsp70 activator, APP 5UTR inh, STAT1 activator, APP 5'UTR act, NF-kB neuron act)
COC(=O)Nc1nc2ccc(-c3n[nH]c(=O)c4ccccc34)cc2[nH]1	APP 5UTR inh 55
COc1ccc(-c2cc(C(=O)O)[nH]n2)cc1OC	none
c1ccc(-c2cc(-c3ccccc3)n3ncnc3n2)cc1	none
CC(NC(=O)C(c1ccccc1)c1ccccc1)C(=O)O (centres undefined)	none
O=C(Nc1ccccc1N1CCN(C(=O)c2ccccc2)CC1)c1cccc(Cl)c1	Wee1 degr inh 9.2 (no result: Hsp70 activator, APP 5UTR inh, STAT1 activator, APP 5'UTR act, NF-kB neuron act)
COc1nc(N(CC(N)=O)S(=O)(=O)c2ccccc2)nc(C)c1Cl	none
CCn1c(=O)c([N+](=O)[O-])c(N2CCSCC2)c2ccccc21	none (no result: Hsp70 activator, APP 5UTR inh, STAT1 activator, APP 5'UTR act, NF-kB neuron act)
COc1ccc(CNC(=O)c2csc(Cc3ccc(Cl)cc3)n2)cc1	Wee1 degr inh 9.5
COc1ccc(NC(=O)CSc2nc3ncccc3[nH]2)cc1OC	Wee1 degr inh 11
O=[N+]([O-])c1cc(/C=N/O)ccc1Oc1ccccc1Cl	STAT1 activator 131.4

Compound activity (PubChem BioAssay)
